# The supplement of paper PMC12645437, “Orthogonal IMiD-Degron Pairs Induce Selective Protein Degradation in Cells” (ACS Chemical Biology, 2025)
# Over roughly 8,300 sequences, “log2 fold change of degron read counts, EGFP-low vs EGFP+ sorted cells (limma voom), compound-induced degradation” has its median near -1.1; the highest 2% begin near 3.2. The entries come from a sample that favours the highest values as a whole.
# T1: CRBN, Q96SW2
# T1 chain: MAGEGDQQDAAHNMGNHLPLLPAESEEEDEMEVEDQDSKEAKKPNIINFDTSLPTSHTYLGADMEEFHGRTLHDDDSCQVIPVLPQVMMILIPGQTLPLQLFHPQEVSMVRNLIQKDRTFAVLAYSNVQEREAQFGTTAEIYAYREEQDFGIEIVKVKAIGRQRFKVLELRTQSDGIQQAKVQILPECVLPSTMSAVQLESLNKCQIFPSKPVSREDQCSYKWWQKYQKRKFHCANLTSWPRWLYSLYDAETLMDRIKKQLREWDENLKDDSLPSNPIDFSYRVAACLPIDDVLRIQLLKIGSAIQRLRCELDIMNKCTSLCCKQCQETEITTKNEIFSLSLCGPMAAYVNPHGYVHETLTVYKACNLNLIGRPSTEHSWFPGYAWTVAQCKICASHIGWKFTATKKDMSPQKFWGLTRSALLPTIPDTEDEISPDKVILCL
# Molecular target: T1, CRBN, Q96SW2
# Test: log2 fold change of degron read counts, EGFP-low vs EGFP+ sorted cells (limma voom), compound-induced degradation; higher = more compound-induced degradation of the degron-EGFP fusion; degrons are variants of IKZF1/3 zinc finger 2; compound dose not given here
# Conditions: Jurkat, 18 h
# [1] = compound: compound 19 (5-tert-butyl-thalidomide)
# [2] = compound: compound 22 (5-morpholino-thalidomide)
# [3] = compound: compound 33 (diphenyl IMiD analogue)
# 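Note: pooled lentiviral library of zinc finger degron-EGFP fusions in mCherry-positive Jurkat cells, FACS-sorted after compound exposure, with degron abundance counted by next-generation sequencing.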
Sequence,log2 fold change of degron read counts [1],log2 fold change of degron read counts [2],log2 fold change of degron read counts [3],log2 fold change of degron read counts (compound: thalidomide)
"FFCSVCGHTFTQKGNLLRHIKL [46F_47F_49S_50V_52G_53H_54T_55F_67L_, Q9UKT9]",-1.42,-2.35,-2.3,-2.45
"FNCNQCGAKFTQKGNLLRHIKL [46F_47N_49N_50Q_52G_53A_54K_55F_67L_, Q9UKT9]",-2.03,-2.67,-2.17,-1.99
"FQCNQCGHYFTQKGNLLRHIKL [46F_47Q_49N_50Q_52G_53H_54Y_55F_67L_, Q9UKT9]",-3.07,-2.91,-2.9,-2.48
"FYCNQCGATFTQKGNLLRHIKL [46F_47Y_49N_50Q_52G_53A_54T_55F_67L_, Q9UKT9]",-1.8,-0.678,-1.33,-2.43
"FHCDQCGAWFTQKGNLLRHIKL [46F_47H_49D_50Q_52G_53A_54W_55F_67L_, Q9UKT9]",-2.39,-3.42,-2.72,-2.68
"FYCEICGRDFTQKGNLLRHIKL [46F_47Y_49E_50I_52G_53R_54D_55F_67L_, Q9UKT9]",-2.29,-2.76,-1.95,-2.67
"FQCDQCGAQFTQKGNLLRHIKL [46F_47Q_49D_50Q_52G_53A_54Q_55F_67L_, Q9UKT9]",-2.81,-1.76,-1.35,0.414
"FFCEICGHMFTQKGNLLRHIKL [46F_47F_49E_50I_52G_53H_54M_55F_67L_, Q9UKT9]",-1.68,-2.18,-1.72,-2.01
"FECNQCGAYFTQKGNLLRHIKL [46F_47E_49N_50Q_52G_53A_54Y_55F_67L_, Q9UKT9]",-2.64,-2.84,-1.48,-1.4
"FMCEICGHVFTQKGNLLRHIKL [46F_47M_49E_50I_52G_53H_54V_55F_67L_, Q9UKT9]",-2.94,-3.04,-2.18,-2.54
"FKCNICGAWFTQKGNLLRHIKL [46F_47K_49N_50I_52G_53A_54W_55F_67L_, Q9UKT9]",-1.98,-2.92,-2.11,-1.78
"FCCPICGADFTQKGNLLRHIKL [46F_47C_49P_50I_52G_53A_54D_55F_67L_, Q9UKT9]",1.61,1.1,1.77,1.6
"FDCPICGAPFTQKGNLLRHIKL [46F_47D_49P_50I_52G_53A_54P_55F_67L_, Q9UKT9]",2.88,1.73,1.54,2.15
"FYCPICGADFTQKGNLLRHIKL [46F_47Y_49P_50I_52G_53A_54D_55F_67L_, Q9UKT9]",1.73,1.44,1.25,-0.522
"FCCNICGAPFTQKGNLLRHIKL [46F_47C_49N_50I_52G_53A_54P_55F_67L_, Q9UKT9]",3.01,2.73,1.32,1.86
"FCCPICGAPFTQKGNLLRHIKL [46F_47C_49P_50I_52G_53A_54P_55F_67L_, Q9UKT9]",3.65,3.16,2.16,2.67
"FVCPICGAPFTQKGNLLRHIKL [46F_47V_49P_50I_52G_53A_54P_55F_67L_, Q9UKT9]",2.4,3.68,2.3,3.49
"FLCPICGAPFTQKGNLLRHIKL [46F_47L_49P_50I_52G_53A_54P_55F_67L_, Q9UKT9]",2.02,2.98,2.65,3.18
"FYCPICGAKFTQKGNLLRHIKL [46F_47Y_49P_50I_52G_53A_54K_55F_67L_, Q9UKT9]",2.61,3.07,1.08,0.503
"FYCPICGAPFTQKGNLLRHIKL [46F_47Y_49P_50I_52G_53A_54P_55F_67L_, Q9UKT9]",3.63,3.27,2.84,2.2
"FCCDICGAMFTQKGNLLRHIKL [46F_47C_49D_50I_52G_53A_54M_55F_67L_, Q9UKT9]",0.674,0.00358,0.721,-0.808
"FWCNVCGACFTQKGNLLRHIKL [46F_47W_49N_50V_52G_53A_54C_55F_67L_, Q9UKT9]",1.84,2.89,1.57,-0.431
"FYCNQCGHAFTQKGNLLRHIKL [46F_47Y_49N_50Q_52G_53H_54A_55F_67L_, Q9UKT9]",-2.34,-2.37,-2.98,-2.66
"FLCDICGASFTQKGNLLRHIKL [46F_47L_49D_50I_52G_53A_54S_55F_67L_, Q9UKT9]",0.329,-1.41,0.103,-0.525
"FNCDICGAEFTQKGNLLRHIKL [46F_47N_49D_50I_52G_53A_54E_55F_67L_, Q9UKT9]",0.228,-1.87,-2.21,-2.45
"FECEICGHGFTQKGNLLRHIKL [46F_47E_49E_50I_52G_53H_54G_55F_67L_, Q9UKT9]",-3.39,-3.7,-2.59,-2.45
"FTCEICGRLFTQKGNLLRHIKL [46F_47T_49E_50I_52G_53R_54L_55F_67L_, Q9UKT9]",-2.87,-2.3,-0.938,-0.343
"LWCNQCGFPCTQKGNLLRHIKL [46L_47W_49N_50Q_52G_53F_54P_55C_67L_, Q9UKT9]",-0.74,-1.09,-1.33,-1.27
